Out of some 350,000 compounds screened, about 1,900 (0.54%) were called active.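 Rule for the calls: active = mean inhibition across replicates at least about 35%, with every replicate also reaching that limit (limit read from the data); inconclusive = only one of the two criteria met; inactive = neither criterion met.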 This excerpt belongs to a sample that is enriched for actives.
target: Caspase-6 (Homo sapiens) (UniProt P55212); assay: human caspase-6 inhibitors, primary screen, biochemical, VEID-R110 fluorescence, single point, set 2 (AID 686996); details: purified caspase-6, Z-VEID-R110 cleavage fluorescence; at 12.5 µM; stronger effect = higher value;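 note: 0% = median of neutral control wells and 100% = no fluorescence left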
Sequence (P55212 24-179 limits assumed): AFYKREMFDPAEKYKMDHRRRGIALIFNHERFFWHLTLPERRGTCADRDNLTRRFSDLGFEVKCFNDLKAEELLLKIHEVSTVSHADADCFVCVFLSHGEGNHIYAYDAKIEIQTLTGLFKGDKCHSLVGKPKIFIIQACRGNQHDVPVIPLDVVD
Sequence (P55212 194-293 limits assumed): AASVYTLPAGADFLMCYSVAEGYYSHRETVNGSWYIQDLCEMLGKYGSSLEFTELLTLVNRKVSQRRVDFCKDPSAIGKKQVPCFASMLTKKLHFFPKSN

**Q.** For `C[C@@H](O)C#Cc1cnc2c(c1)C(=O)N([C@@H](C)CO)C[C@H](C)[C@@H](CN(C)CC1CCCCC1)O2`, which inhibition is on record?
**A.** Its inhibition is 2.32% (inactive).

**Q.** Which inhibition does the source give for `CC(C)n1ncc2c(C(=O)Nc3ccc(CC#N)cc3)cc(C3CC3)nc21` here?
**A.** Its inhibition is -2.38% (inactive).

**Q.** `CCCN1C[C@@H](C)[C@@H](OC)CN(C)C(=O)c2cc(NC(=O)NC3CCCCC3)ccc2OC[C@H]1C` was tested. Which inhibition did it give?
**A.** The inhibition was 0.443% (inactive).

**Q.** Which inhibition does the source give for `C[C@H]1CCCCO[C@H](CN(C)C(=O)Nc2ccccc2)[C@@H](C)CN([C@@H](C)CO)C(=O)c2cc(NC(=O)c3ccncc3)ccc2O1` here?
**A.** Its inhibition is -0.544% (inactive).

**Q.** Which inhibition does the source give for `C[C@@H]1CN([C@H](C)CO)S(=O)(=O)c2ccc(C#C[C@@H](C)O)cc2O[C@H]1CN(C)C(=O)CC1CC1` here?
**A.** Its inhibition is 0.478% (inactive).

**Q.** How did the inhibition turn out when `Oc1c(Cl)cc(Cl)c(Cl)c1Cc1c(O)c(Cl)cc(Cl)c1Cl` was run?
**A.** The inhibition was 45.1% (active).

**Q.** For `CN(C)C(=O)c1ccc(-c2ccccc2[C@H]2[C@@H](CO)N(C(=O)C3CCCCC3)[C@H]2C#N)cc1`, which inhibition is on record?
**A.** Its inhibition is -0.604% (inactive).

**Q.** With `O=C(C[C@H]1CC[C@H]2NC[C@@H](O)COC[C@@H]2O1)NCCN1CCCC1` as the molecule, how does the inhibition read?
**A.** Its inhibition is -1.22% (inactive).

**Q.** With `CCN1CCN(C(=O)N[C@@H](C(=O)N[C@@H]2C(=O)N3C(C(=O)O)=C(CSc4nnnn4C)CS[C@H]23)c2ccc(O)cc2)C(=O)C1=O` as the molecule, how does the inhibition read?
**A.** Its inhibition is 0.383% (inactive).

**Q.** `C[C@H](CO)N1C[C@H](C)[C@H](CN(C)CC2CCCC2)Oc2ncc(Br)cc2C1=O` was tested. Which inhibition did it give?
**A.** The inhibition was 0.088% (inactive).

**Q.** With `COc1cccc(NC(=O)Nc2ccc3c(c2)C(=O)N(C)[C@@H]2CC[C@@H](CC(=O)NCCc4ccccc4)O[C@H]2CO3)c1` as the molecule, how does the inhibition read?
**A.** The inhibition was 1.41% (inactive).

**Q.** For `Cc1ccc(NC(=O)OCCNC(=O)c2ccncc2)cc1`, which inhibition is on record?
**A.** Its inhibition is 2.78% (inactive).

**Q.** How did the inhibition turn out when `COc1ccc2c3c([nH]c2c1)[C@@H](CO)N(Cc1ccncc1)CC31CN(C(=O)CN(C)C)C1` was run?
**A.** Its inhibition is -1.6% (inactive).

**Q.** With `N#Cc1c(C(F)(F)F)cc(-c2ccc(Cl)cc2)nc1SCC(=O)O` as the molecule, how does the inhibition read?
**A.** The inhibition was -2.92% (inactive).

**Q.** Which inhibition does the source give for `O=C(C[C@@H]1CC[C@H]2[C@@H](COC[C@H](O)CN2C(=O)Nc2ccccc2)O1)NCCc1ccncc1` here?
**A.** Its inhibition is 2.19% (inactive).

**Q.** Which inhibition does the source give for `CN(c1ccccc1)S(=O)(=O)c1cccc(NC(=O)Cc2ccc(Cl)cc2)c1` here?
**A.** Its inhibition is -0.727% (inactive).

**Q.** `C[C@H]1CN([C@@H](C)CO)S(=O)(=O)c2ccc(C#Cc3ccccc3)cc2O[C@@H]1CN(C)C(=O)C1CC1` was tested. Which inhibition did it give?
**A.** Its inhibition is 2.82% (inactive).

**Q.** Which inhibition does the source give for `O=c1ccc2c(-c3ccccc3S(=O)(=O)O)c3ccc(O)c(O)c3oc-2c1O` here?
**A.** Its inhibition is 87.7% (active).

**Q.** How did the inhibition turn out when `O=C(O)c1ccc(NS(=O)(=O)c2cccc3nsnc23)cc1` was run?
**A.** Its inhibition is 4.06% (inactive).

**Q.** For `COc1ccc(S(=O)(=O)Nc2cccc3c2O[C@@H](CN(C)C(=O)Nc2ccccc2)[C@@H](C)CN([C@@H](C)CO)C3=O)cc1`, which inhibition is on record?
**A.** Its inhibition is -2.16% (inactive).

**Q.** `C[C@@H]1CCCCO[C@H](CN(C)S(=O)(=O)c2cccs2)[C@H](C)CN([C@@H](C)CO)C(=O)c2cc(NC(=O)Nc3ccc4c(c3)OCO4)ccc2O1` was tested. Which inhibition did it give?
**A.** The inhibition was -0.622% (inactive).

**Q.** How did the inhibition turn out when `Cc1ccccc1-c1ccc2c(c1)O[C@@H](CN(C)Cc1ccncc1)[C@@H](C)CN([C@H](C)CO)S2(=O)=O` was run?
**A.** The inhibition was 2.69% (inactive).

**Q.** `CCCNC(=O)C[C@H]1C[C@@H]2c3cc(NS(=O)(=O)c4cccc(OC)c4)ccc3O[C@@H]2[C@@H](CO)O1` was tested. Which inhibition did it give?
**A.** Its inhibition is 2.43% (inactive).

**Q.** For `Cc1cc(C(=O)OCC(=O)N2c3ccccc3NC(=O)C2(C)C)c(C)n1-c1ccccc1`, which inhibition is on record?
**A.** Its inhibition is -1.9% (inactive).

**Q.** How did the inhibition turn out when `O=S(=O)(c1ccccc1)N1CC[C@@H]2[C@@H](CO)Nc3ccc(-c4ccccc4F)cc3[C@@H]21` was run?
**A.** The inhibition was -0.847% (inactive).

**Q.** With `CC=Cc1ccc2n(c1=O)C[C@@H]1[C@@H](CO)[C@H](C(=O)N(C)C)[C@H]2N1CCc1ccccc1` (mixture of isomers) as the molecule, how does the inhibition read?
**A.** Its inhibition is -1.44% (inactive).

**Q.** `O=c1nc(N/N=C/c2ccco2)cn[nH]1` was tested. Which inhibition did it give?
**A.** The inhibition was 55.7% (active).

**Q.** With `CC(C)NC(=O)N(C)C[C@@H]1Oc2ccc(NS(=O)(=O)c3cn(C)cn3)cc2C(=O)N([C@@H](C)CO)C[C@@H]1C` as the molecule, how does the inhibition read?
**A.** The inhibition was 0.64% (inactive).

**Q.** For `CCOc1ccccc1NC(=O)Cc1cccs1`, which inhibition is on record?
**A.** The inhibition was 39.6% (active).

**Q.** How did the inhibition turn out when `C[C@@H]1CCCCO[C@H](CN(C)C)[C@H](C)CN([C@@H](C)CO)C(=O)c2cc(NC(=O)Cc3ccccc3)ccc2O1` was run?
**A.** The inhibition was -0.443% (inactive).

**Q.** Which inhibition does the source give for `Cc1cc(/C=N/Nc2ccc([N+](=O)[O-])cn2)c(C)n1-c1cccc(C(=O)O)c1` here?
**A.** The inhibition was 40.7% (active).

**Q.** Which inhibition does the source give for `COc1ccc(S(=O)(=O)Nc2ccc3c(c2)CC(=O)N([C@@H](C)CO)C[C@@H](C)[C@@H](CN(C)C(=O)Nc2c(C)noc2C)O3)cc1` here?
**A.** Its inhibition is 1.08% (inactive).

**Q.** With `COCCNC(=O)Nc1ccc2nc(-c3ccco3)c(-c3ccco3)nc2c1` as the molecule, how does the inhibition read?
**A.** Its inhibition is 79.9% (active).

**Q.** Which inhibition does the source give for `COC(=O)c1cccc(N2C(=O)C3C4C=CC(CC4)C3C2=O)c1` (stereo unspecified) here?
**A.** Its inhibition is 3.07% (inactive).

**Q.** For `O=C(COC(=O)c1cnc(Cl)c(Cl)c1)NCc1ccco1`, which inhibition is on record?
**A.** The inhibition was 10.4% (inactive).

**Q.** `Cc1ccc(-c2cnc3c(c2)C(=O)N([C@H](C)CO)C[C@@H](C)[C@@H](CN(C)C(=O)CN(C)C)O3)cc1` was tested. Which inhibition did it give?
**A.** Its inhibition is -0.686% (inactive).
